High-throughput results (PubChem BioAssay)
Pf growth 48h – Primary qHTS for delayed death inhibitors of the malarial parasite plastid, 48 hour incubation; P. falciparum luciferase growth in erythrocytes, 48 h; Potency, µM (doses to about 28.7 µM), hits mostly inhibitors; actives 5.9% (n = 310,000); AID 504832, 2011
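Luciferase-expressing parasites in RBCs, 2% Hct / 0.1% parasitemia final; RPMI 1640 + 0.5% Albumax; 37 C, 5% CO2, one generation; luminescence read-out, lower signal = inhibition.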
HCMV antiviral – qHTS Assay for inhibitors of the human cytomegalovirus (HCMV). HFF cells, HCMV-luciferase reporter, 72 h; stronger effect = lower value. actives 4.5% (n = 410,000). activity change, negative = inhibition, % at 57.5 µM; in the data active = activity change below about -60%; inconclusive = no clear call, values can overlap the other calls; inactive = above about -39%
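Human foreskin fibroblasts infected with luciferase-reporter HCMV at MOI 1 PFU/cell, compounds at two doses. Luciferase measured 72 h post infection; normalized to buffer-only basal and Salinomycin (10uM) controls.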
Pf growth 96h – Primary qHTS for delayed death inhibitors of the malarial parasite plastid, 96 hour incubation | Potency, µM (titrated, usually from 28.7 µM), usual class: inhibitors | P. falciparum luciferase reporter growth, 96 h | actives 6.9% (n = 320,000)
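Readout is luminescence from an integrated firefly luciferase in P. falciparum. Red cells, 2% hematocrit and 0.05% parasitemia final, were cultured with compound through two parasite generations (96 hours) at 37 C, 5% CO2.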
Shiga toxin inh – A qHTS for Small Molecule Inhibitors of Shiga Toxin | AID 2315, 2010 | Vero cells, Shiga toxin protein synthesis inhibition reporter | inhibition, % at 38.7 µM | actives 9.2% (n = 290,000); in the data active = inhibition mostly above about 28%, no sharp cut-off; inactive = mostly below about 43%
CHX counter – Cycloheximide Counterscreen for Small Molecule Inhibitors of Shiga Toxin | cell reporter, cycloheximide protein synthesis inhibition counterscreen | max response, % | actives 12% (n = 300,000); in the data active = max response mostly above about 13%, no sharp cut-off; inactive = mostly below about 14%; also: read at 38.3 µM for the half of the compounds with a filed dose
Each line names hits and unclear results; the compound was inactive in the other large screens. The list is not random: actives were taken first. Their share in the collection is about 20%. Unless noted, calls follow the shape of the dose curve; as a rule, active = well fitted inhibition curve with a large enough effect; inconclusive = small, poorly fitted or top-dose-only effect, or another doubt; inactive = no such curve, though single readings can be large or run the other way.

Cc1ccc(S(=O)(=O)c2cn(Cc3cccc(F)c3)c3cc(N4CCCC4)c(F)cc3c2=O)cc1	none (no result: Pf growth 48h, Pf growth 96h, Shiga toxin inh, CHX counter)
Cc1cc2ncn(/N=C/c3ccc([N+](=O)[O-])s3)c2cc1C	Pf growth 48h 2.62µM, Pf growth 96h 3.7µM
COc1cc2cc(CN(CCN3CCOCC3)C(=O)Nc3ccc(F)cc3)c(=O)[nH]c2cc1OC	Pf growth 48h inconclusive
COC(=O)c1c(C)[nH]c(O)c1C=Nc1ccc(C(C)C)cc1	Shiga toxin inh 38.6, CHX counter 22.4
COc1ccc(NC(C)=O)cc1NC(=O)C1CCCN1C(=O)c1cccs1 (stereo not given)	none (no result: Shiga toxin inh, CHX counter)
CCOC(=O)c1nn2c(C(F)(F)F)cc(-c3ccc(C)cc3)nc2c1Cl	none (no result: Pf growth 48h, Pf growth 96h, Shiga toxin inh, CHX counter)
Cc1cc(C)cc(-n2ncc3c2CCCC3NC(=O)c2ccccc2)c1 (stereo not given)	none (no result: Pf growth 48h, Pf growth 96h, Shiga toxin inh, CHX counter)
CCSc1cc(N2CCCC2)nc(-c2cccc(C)c2)n1	HCMV antiviral -62.4
O=C(COc1ccccc1F)Nc1nnc(SCc2cc(=O)c3ccccc3[nH]2)s1	none (no result: Pf growth 48h, Pf growth 96h, Shiga toxin inh, CHX counter)
CCOc1ccc(NCc2cccn2-c2nnc(N3CCC(C(=O)NCCCN4CCCCC4)CC3)s2)cc1	HCMV antiviral inconclusive, Pf growth 96h inconclusive, Shiga toxin inh 22.7, CHX counter 16.7
Cc1cc(C)c(NC(=O)CN(CC(=O)O)CC(=O)O)c(C)c1Br	Pf growth 96h 3.4µM (no result: HCMV antiviral, Shiga toxin inh, CHX counter)
COc1ccccc1-c1cc(C(F)(F)F)nc(NCc2cccs2)n1	Pf growth 48h inconclusive, Pf growth 96h 5.9µM
Cc1ccc2cccc(NC(=O)c3cccc4c(Br)cccc34)c2n1	none (no result: Pf growth 48h, Pf growth 96h, Shiga toxin inh, CHX counter)
CC[C@H](C)[C@H](NC(=O)[C@H](Cc1ccc(O)cc1)NC(=O)[C@@H](NC(=O)[C@H](CCCN=C(N)N)NC(=O)[C@@H](N)CC(=O)O)C(C)C)C(=O)N[C@@H](Cc1ccc(N)cc1)C(=O)N1CCC[C@H]1C(=O)N[C@@H](Cc1ccccc1)C(=O)O	none (no result: Pf growth 48h, HCMV antiviral, Pf growth 96h)
C/C=C(\C)C(=O)O[C@@H]([C@H](O)c1cc2ccc(=O)oc2cc1OC)C(C)(C)O	none (no result: Shiga toxin inh, CHX counter)
COc1ccc(-n2ncc3c(NCCN4CCOCC4)ncnc32)cc1	Shiga toxin inh 46.5, CHX counter 34.0 (no result: Pf growth 48h, HCMV antiviral)
Cc1c(OC(C)C(=O)N[C@H](C(=O)O)c2ccccc2)ccc2c3c(c(=O)oc12)CCCC3 (stereo not given in full)	Pf growth 48h inconclusive, Pf growth 96h inconclusive
O=[N+]([O-])c1ccccc1Sc1nccn1Cc1ccccc1	Pf growth 96h 3.3µM
CCn1cc(C(=O)N2CCN(c3ccccn3)CC2)c(=O)c2cc(S(=O)(=O)N(C)C3CCCCC3)ccc21	Pf growth 48h inconclusive, Pf growth 96h inconclusive
N#CCSc1ccc2nc(-c3ccccc3)cn2n1	Shiga toxin inh 105.2
COc1cc2c(cc1NC(=O)c1cc(-c3ccncc3)nc3ccc(C)cc13)oc1ccccc12	none
C=CCSc1nnc(-c2cc(C(C)(C)C)nn2Cc2ccc(F)cc2)n1C	Pf growth 48h 13µM, Pf growth 96h 9.3µM
Cc1nnc(N2CCC(C(=O)NCCc3ccccc3)CC2)c2nn(-c3ccc(Cl)cc3)c(C)c12	none (no result: Pf growth 48h, Pf growth 96h, Shiga toxin inh, CHX counter)
C=C1CCN(C(Cc2ccccc2)C(=O)NCc2ccc(Cl)cc2)S(=O)(=O)c2ccccc21 (stereo not given)	none (no result: Pf growth 48h, HCMV antiviral, Pf growth 96h)
Cc1scc(C(=O)N/N=C/c2ccc(OCC(C)C)cc2)c1C	Pf growth 96h 12µM (no result: Pf growth 48h)
COc1cccc(/C=N/n2cnc3cc(C)c(C)cc32)c1OC	none
CCCn1c(SCC(=O)N2CCCC(C)C2)nnc1-c1ccccn1 (stereo not given)	none
CCNc1nc(ON=C(C)C)nc(N(C)C)n1	Pf growth 48h 8.3µM, Pf growth 96h inconclusive
CCN(CC)S(=O)(=O)c1ccc(N2CCCC2)c(NC(=O)Cc2ccc(OC)cc2)c1	Pf growth 48h inconclusive, Pf growth 96h inconclusive
Cc1cccc(OCC(=O)NCC(=O)N/N=C/c2ccc(O)cc2O)c1	Pf growth 48h 10.4µM, Pf growth 96h inconclusive
O=C(CCc1ccccc1)NCc1ccc2c(c1)OCO2	CHX counter 14.0
Cc1ccc(NC(=O)c2ccc(OC(=O)C(C)Oc3ccc(Cl)cc3C)cc2)cc1 (stereo not given)	Pf growth 96h inconclusive, Shiga toxin inh 61, CHX counter 43
N/C(CS(=O)(=O)c1ccccn1)=N\OC(=O)c1ccccc1Cl	Shiga toxin inh 57.5, CHX counter 39.6
CC(C)c1ccc(NC(=O)CN2C(=O)COc3ccc(S(=O)(=O)Nc4ccccc4)cc32)cc1	none (no result: Pf growth 48h, Pf growth 96h, Shiga toxin inh, CHX counter)
CCc1n[nH]c2c1/C(=N\O)CC(c1ccccc1)C2 (stereo not given)	Pf growth 48h inconclusive (no result: Pf growth 96h)
O=C(COC(=O)C1=COCCO1)NCc1ccc(Cl)cc1Cl	HCMV antiviral -61 (no result: Pf growth 48h, Pf growth 96h, Shiga toxin inh, CHX counter)
NC(=O)C1CCCN(C(=O)c2ccc3nc(Cc4cccc(Cl)c4)oc3c2)C1 (stereo not given)	Pf growth 48h inconclusive, Pf growth 96h inconclusive
O=C(CC1N=C2c3ccccc3N=C(SCc3ccc(Cl)cc3)N2C1=O)NCCc1ccccc1 (stereo not given)	none (no result: Pf growth 48h, Pf growth 96h, Shiga toxin inh, CHX counter)
CCN(CC(=O)Nc1cccc(OC)c1)CC(=O)Nc1ccccc1C	none
CCNC(=O)C1(C)CCN(Cc2ccccc2-c2ccccc2)C1 (stereo not given)	none (no result: Pf growth 48h, Pf growth 96h, Shiga toxin inh, CHX counter)
CCCNC(=O)N1CCC(c2nc3ccccc3s2)CC1	HCMV antiviral -75, Pf growth 96h inconclusive
COC(=O)c1c(NC(=O)C(C)(C)C)csc1C	none
COC(=O)N/N=C/c1ccc([N+](=O)[O-])o1	Pf growth 48h 13.1µM, Pf growth 96h 11.7µM
COc1ccc2c(c1)OC[C@H]1[C@H]2N2C(=O)CN(Cc3ccccc3)C(=O)[C@@]2(C)[C@H]1c1ccccc1	none (no result: Pf growth 48h, Pf growth 96h, Shiga toxin inh, CHX counter)
COc1cccc(-c2csc(N3CCN(Cc4ccccc4)CC3)n2)c1	Pf growth 48h inconclusive, CHX counter 17.6 (no result: Pf growth 96h)
CCCc1[nH]nc2c1C(/C(C)=C/c1ccccc1)C(C#N)=C(N)O2 (stereo not given)	HCMV antiviral -83, Pf growth 96h inconclusive
COc1ccc(C(=O)N(Cc2ccco2)Cc2cccs2)cc1	none (no result: Pf growth 48h, HCMV antiviral, Pf growth 96h)
O=C(COC(=O)COc1ccccc1[N+](=O)[O-])NCc1ccc2c(c1)OCO2	none (no result: Pf growth 48h, Pf growth 96h, Shiga toxin inh, CHX counter)
O=C(Oc1ccc(C(=S)N2CCOCC2)cc1)c1ccc(Br)cc1	HCMV antiviral -60
O=C(Nc1cccc(F)c1)c1oc2ccccc2c1NC(=O)C12CC3CC(CC(C3)C1)C2	none (no result: Pf growth 48h, Pf growth 96h, Shiga toxin inh, CHX counter)
O=C(NC(=O)c1ccc(F)cc1)Nc1ccc(-c2cc(C(F)(F)F)nn2-c2ccccc2)cc1	none (no result: Pf growth 48h, Pf growth 96h, Shiga toxin inh, CHX counter)
Cc1cc(C(=O)COC(=O)Cn2c(C(F)(F)F)nc3ccccc32)c(C)n1Cc1ccco1	Pf growth 96h inconclusive (no result: Pf growth 48h)
O=C(NCc1ccccc1Cl)c1ccc(NC(=O)N2CCSc3ncccc32)cc1	HCMV antiviral active (no result: Pf growth 48h, Pf growth 96h, Shiga toxin inh, CHX counter)
Cc1cn([C@H]2C[C@H](O)[C@@H](CNS(=O)(=O)c3ccc(NS(=O)(=O)N(C)C)cc3)O2)c(=O)[nH]c1=O	none (no result: Pf growth 48h, Pf growth 96h, Shiga toxin inh, CHX counter)
N=C1SCC(=O)N1/N=C/c1ccccc1	Pf growth 96h inconclusive, Shiga toxin inh 53, CHX counter 24
O=C(Nc1ccc(NC(=O)c2cccc([N+](=O)[O-])c2)cc1)c1cccc([N+](=O)[O-])c1	Pf growth 48h inconclusive, CHX counter 30 (no result: Shiga toxin inh)
COc1ccccc1CNC(=O)COC(=O)C1=COCCO1	Pf growth 96h 5.2µM
CC1CCc2onc(C(=O)NCc3ccco3)c2C1 (stereo not given)	Pf growth 96h inconclusive, Shiga toxin inh 85, CHX counter 38
Cc1cc(NCc2ccccc2)n2ncc(-c3ccccc3)c2n1	Shiga toxin inh 93, CHX counter 67
